# Measurements as given in ChEMBL document CHEMBL2218924, “A broad activity screen in support of a chemogenomic map for kinase signalling research and drug discovery” (Biochem J, 2013).
# Key:
# [1] = molecular target: T1, Ephrin type-A receptor 3 (Homo sapiens) (UniProt P29320); settings: at 10 µM
# T1 sequence (whole entry): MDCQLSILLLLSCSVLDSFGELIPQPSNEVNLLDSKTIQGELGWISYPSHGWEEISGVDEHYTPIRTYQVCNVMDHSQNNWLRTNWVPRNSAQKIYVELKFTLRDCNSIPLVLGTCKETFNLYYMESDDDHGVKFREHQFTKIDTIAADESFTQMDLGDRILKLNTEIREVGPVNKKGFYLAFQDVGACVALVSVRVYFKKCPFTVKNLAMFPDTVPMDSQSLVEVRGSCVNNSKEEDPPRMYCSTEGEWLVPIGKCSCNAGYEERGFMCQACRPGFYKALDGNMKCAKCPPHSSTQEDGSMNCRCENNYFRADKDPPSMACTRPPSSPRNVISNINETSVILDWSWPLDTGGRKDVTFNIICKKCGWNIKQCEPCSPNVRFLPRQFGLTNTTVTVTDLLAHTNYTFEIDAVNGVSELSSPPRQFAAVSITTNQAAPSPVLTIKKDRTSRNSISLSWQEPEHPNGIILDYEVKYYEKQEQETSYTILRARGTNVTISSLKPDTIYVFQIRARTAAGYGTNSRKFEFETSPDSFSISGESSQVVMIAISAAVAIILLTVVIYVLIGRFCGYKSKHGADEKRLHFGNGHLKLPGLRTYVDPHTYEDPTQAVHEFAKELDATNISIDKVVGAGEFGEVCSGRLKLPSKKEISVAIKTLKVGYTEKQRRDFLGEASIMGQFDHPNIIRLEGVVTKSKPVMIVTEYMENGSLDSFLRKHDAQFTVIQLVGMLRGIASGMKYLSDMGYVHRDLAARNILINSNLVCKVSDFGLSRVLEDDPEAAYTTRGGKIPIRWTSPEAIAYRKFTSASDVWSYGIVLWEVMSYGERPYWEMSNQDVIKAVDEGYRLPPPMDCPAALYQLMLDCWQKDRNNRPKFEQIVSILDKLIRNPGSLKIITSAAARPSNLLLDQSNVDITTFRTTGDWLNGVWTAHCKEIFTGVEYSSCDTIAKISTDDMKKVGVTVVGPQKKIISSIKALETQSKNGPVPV
# [2] = molecular target: Ephrin type-A receptor 4 (Homo sapiens) (UniProt P54764); settings: at 1 µM
# [3] = molecular target: Ephrin type-A receptor 4 (Homo sapiens) (UniProt P54764); settings: at 10 µM
# [4] = molecular target: Ephrin type-A receptor 5 (Homo sapiens) (UniProt P54756); settings: at 1 µM
# [5] = molecular target: Ephrin type-A receptor 5 (Homo sapiens) (UniProt P54756); settings: at 10 µM
# [6] = molecular target: Ephrin type-A receptor 7 (Homo sapiens) (UniProt Q15375); settings: at 1 µM
# [7] = molecular target: Ephrin type-A receptor 7 (Homo sapiens) (UniProt Q15375); settings: at 10 µM
# [8] = molecular target: T2, Ephrin type-A receptor 8 (Homo sapiens) (UniProt P29322); settings: at 1 µM
# T2 sequence (whole entry): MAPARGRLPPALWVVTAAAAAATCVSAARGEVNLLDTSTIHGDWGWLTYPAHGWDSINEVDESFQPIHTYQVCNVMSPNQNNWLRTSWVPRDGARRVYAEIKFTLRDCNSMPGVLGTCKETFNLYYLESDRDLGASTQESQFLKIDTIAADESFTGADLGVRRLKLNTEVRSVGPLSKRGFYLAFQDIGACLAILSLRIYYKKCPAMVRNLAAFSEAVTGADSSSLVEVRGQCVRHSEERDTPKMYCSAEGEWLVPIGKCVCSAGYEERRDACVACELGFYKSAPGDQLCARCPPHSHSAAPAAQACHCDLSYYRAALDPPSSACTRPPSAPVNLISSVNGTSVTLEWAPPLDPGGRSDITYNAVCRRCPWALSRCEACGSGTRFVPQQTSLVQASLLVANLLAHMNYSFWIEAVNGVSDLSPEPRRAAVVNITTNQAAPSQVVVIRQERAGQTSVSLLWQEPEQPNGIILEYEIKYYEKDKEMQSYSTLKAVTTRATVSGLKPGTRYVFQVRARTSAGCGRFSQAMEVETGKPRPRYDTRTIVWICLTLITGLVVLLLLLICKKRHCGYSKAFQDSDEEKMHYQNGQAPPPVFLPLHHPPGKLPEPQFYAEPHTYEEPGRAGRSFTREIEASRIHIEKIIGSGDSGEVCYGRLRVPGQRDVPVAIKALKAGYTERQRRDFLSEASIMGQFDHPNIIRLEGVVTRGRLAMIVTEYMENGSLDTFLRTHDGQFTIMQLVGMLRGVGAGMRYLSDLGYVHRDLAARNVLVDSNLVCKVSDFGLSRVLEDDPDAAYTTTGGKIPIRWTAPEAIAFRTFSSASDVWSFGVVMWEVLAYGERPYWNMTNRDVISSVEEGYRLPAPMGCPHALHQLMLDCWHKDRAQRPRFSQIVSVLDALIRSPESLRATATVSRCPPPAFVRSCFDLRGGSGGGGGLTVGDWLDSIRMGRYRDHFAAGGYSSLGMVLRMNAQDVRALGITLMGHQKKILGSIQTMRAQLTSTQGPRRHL
# [9] = molecular target: T2, Ephrin type-A receptor 8 (Homo sapiens); settings: at 10 µM
# [10] = molecular target: T3, Ephrin type-B receptor 1 (Homo sapiens) (UniProt P54762); settings: at 1 µM
# T3 sequence (whole entry): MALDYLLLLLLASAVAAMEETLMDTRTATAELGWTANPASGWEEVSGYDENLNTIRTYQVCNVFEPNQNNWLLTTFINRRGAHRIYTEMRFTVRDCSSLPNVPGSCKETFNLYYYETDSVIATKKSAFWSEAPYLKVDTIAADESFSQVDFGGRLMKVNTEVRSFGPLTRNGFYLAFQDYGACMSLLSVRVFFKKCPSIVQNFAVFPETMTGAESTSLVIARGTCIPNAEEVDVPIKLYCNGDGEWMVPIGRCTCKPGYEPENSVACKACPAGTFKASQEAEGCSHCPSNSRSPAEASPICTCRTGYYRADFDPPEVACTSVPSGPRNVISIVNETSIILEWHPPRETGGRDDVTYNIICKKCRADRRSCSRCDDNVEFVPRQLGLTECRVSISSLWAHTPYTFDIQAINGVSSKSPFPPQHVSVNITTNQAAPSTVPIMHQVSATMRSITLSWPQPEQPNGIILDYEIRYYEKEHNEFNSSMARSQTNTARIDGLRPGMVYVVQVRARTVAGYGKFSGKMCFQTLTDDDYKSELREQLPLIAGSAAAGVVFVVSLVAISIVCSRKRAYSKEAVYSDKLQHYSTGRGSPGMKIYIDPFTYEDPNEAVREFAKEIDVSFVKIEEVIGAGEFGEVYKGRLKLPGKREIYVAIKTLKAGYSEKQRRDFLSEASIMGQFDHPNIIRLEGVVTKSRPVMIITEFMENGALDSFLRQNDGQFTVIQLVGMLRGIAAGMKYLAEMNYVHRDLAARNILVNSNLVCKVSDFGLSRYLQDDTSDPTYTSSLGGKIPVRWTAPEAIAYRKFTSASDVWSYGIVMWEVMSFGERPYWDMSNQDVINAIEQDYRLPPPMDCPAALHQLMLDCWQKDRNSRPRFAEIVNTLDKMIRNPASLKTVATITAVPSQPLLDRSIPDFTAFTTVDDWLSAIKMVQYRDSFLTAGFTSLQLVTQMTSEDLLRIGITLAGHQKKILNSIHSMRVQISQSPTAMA
# Ephrin type-A receptor 4 (Homo sapiens), sequence (P54764 whole entry): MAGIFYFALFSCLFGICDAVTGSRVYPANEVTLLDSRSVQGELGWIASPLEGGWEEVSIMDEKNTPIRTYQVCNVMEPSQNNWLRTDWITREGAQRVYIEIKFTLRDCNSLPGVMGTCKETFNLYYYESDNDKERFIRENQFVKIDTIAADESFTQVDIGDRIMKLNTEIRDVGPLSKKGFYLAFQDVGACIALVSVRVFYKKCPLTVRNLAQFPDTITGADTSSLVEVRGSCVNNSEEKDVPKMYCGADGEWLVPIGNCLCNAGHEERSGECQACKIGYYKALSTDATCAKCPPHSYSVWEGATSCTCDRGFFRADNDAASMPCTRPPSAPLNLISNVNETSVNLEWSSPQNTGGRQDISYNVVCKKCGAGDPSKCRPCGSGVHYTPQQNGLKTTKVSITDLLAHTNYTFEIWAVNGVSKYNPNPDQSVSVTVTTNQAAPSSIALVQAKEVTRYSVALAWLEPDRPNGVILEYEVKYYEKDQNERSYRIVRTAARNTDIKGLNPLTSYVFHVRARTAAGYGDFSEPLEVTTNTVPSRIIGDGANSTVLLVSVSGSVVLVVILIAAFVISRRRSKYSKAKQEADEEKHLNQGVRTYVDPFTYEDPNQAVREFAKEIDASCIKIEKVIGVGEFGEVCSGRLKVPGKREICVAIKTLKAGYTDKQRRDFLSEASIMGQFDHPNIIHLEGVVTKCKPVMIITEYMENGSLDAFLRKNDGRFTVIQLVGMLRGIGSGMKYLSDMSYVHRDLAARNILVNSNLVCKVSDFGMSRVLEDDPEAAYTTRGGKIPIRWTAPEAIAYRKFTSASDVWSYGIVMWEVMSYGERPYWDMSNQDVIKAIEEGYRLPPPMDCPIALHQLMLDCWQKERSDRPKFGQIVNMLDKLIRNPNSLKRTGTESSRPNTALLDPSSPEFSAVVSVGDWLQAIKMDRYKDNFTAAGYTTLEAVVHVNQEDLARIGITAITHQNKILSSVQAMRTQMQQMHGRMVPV
# Ephrin type-A receptor 7 (Homo sapiens), sequence (Q15375 28-998 limits assumed): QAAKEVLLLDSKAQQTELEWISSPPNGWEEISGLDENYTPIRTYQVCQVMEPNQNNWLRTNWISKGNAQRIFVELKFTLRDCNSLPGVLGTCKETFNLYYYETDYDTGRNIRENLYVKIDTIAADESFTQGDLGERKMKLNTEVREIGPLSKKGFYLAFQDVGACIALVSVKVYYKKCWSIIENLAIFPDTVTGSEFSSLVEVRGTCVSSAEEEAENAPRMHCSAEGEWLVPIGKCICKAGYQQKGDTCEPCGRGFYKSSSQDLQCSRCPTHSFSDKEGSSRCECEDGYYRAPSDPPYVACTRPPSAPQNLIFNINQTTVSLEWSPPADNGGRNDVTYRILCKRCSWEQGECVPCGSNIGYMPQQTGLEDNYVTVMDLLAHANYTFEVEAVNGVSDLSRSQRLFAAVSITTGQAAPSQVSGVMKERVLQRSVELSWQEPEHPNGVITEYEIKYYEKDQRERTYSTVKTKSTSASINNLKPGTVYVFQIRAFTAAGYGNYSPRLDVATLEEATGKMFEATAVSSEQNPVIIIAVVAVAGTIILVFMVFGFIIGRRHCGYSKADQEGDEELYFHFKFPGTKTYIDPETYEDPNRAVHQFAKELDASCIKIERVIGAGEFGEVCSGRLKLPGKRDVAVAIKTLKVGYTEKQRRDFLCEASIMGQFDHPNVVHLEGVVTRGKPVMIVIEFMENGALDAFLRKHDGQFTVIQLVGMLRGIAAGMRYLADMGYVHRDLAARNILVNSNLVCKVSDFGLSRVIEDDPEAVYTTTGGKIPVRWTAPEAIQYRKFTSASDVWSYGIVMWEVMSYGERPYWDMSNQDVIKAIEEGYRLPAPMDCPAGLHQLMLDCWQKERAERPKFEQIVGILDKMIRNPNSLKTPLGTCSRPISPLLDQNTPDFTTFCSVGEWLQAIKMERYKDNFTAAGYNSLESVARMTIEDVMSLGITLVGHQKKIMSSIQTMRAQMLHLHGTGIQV
# Ephrin type-A receptor 5 (Homo sapiens), sequence (P54756 whole entry): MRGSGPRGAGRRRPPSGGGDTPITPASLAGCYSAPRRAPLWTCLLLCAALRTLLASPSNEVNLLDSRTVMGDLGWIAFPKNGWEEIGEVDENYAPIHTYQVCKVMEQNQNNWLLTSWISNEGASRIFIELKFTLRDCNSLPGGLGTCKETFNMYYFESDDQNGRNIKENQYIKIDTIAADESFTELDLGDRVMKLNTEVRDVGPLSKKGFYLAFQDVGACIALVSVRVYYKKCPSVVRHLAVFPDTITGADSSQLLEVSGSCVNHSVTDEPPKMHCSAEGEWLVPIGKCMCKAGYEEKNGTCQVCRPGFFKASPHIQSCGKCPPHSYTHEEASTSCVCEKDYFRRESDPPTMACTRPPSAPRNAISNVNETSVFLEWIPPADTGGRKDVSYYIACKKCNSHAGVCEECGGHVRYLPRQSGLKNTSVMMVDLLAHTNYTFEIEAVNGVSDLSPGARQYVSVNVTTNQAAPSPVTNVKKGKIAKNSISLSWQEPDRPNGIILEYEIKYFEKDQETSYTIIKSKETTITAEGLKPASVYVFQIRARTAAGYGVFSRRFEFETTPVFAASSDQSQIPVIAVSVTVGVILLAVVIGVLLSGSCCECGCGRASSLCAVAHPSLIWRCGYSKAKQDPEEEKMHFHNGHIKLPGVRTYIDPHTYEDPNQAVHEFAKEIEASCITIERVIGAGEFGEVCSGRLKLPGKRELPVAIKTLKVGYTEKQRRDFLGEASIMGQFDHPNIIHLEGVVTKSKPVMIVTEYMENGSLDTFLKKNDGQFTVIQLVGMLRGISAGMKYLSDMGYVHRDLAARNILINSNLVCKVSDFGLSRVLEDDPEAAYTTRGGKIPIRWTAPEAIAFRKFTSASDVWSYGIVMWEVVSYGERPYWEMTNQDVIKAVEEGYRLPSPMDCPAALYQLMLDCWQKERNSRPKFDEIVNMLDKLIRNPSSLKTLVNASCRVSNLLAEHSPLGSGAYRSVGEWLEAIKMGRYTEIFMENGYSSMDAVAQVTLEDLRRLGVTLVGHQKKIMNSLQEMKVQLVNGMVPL
structure (smiles),measurement,setting,value
COc1cc2ncnc(Nc3ccc(Oc4ccccc4)cc3)c2cc1OC,residual activity,[1],106%
same,residual activity,[2],107%
same,residual activity,[3],103%
same,residual activity,[4],130%
same,residual activity,[5],89%
same,residual activity,[6],102%
same,residual activity,[7],84%
same,residual activity,[8],91%
same,residual activity,[9],65%
same,residual activity,[10],110%
